Values joined by “and” are separate entries in the source; they are usually repeats but may differ in a detail not shown here. Equal values may be shown once. Among all 220,000 compounds or so, about 8,200 (3.7%) were called active.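 Rule for the calls: active = compounds that reduced the stress-induced luciferase reporter signal by more than about 70% of percent inhibition (limit read from the data); inactive = the rest.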 The sample as a whole holds a higher share of actives than the screen did. More than one record can exist for a structure, and the calls need not agree.
Test: inhibitors of CHOP promoter induction, primary screen, cell-based, unfolded protein response, luciferase reporter (AID 2732);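 note: 0% = tunicamycin plus vehicle and 100% = wells without tunicamycin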
Settings: CHO-K1 CHOP-promoter luciferase, tunicamycin-induced, 15-18 h; at 10 µM; stronger effect = higher value

Row | Structure (SMILES) | inhibition
1 | CC1(C)CC(=O)C(N=Nc2c(F)cccc2F)=C(O)C1 | 7.79% (inactive)
2 | O=C(Nc1ccc(CSc2ccccc2)cc1)c1ccc(CN2CCOCC2)cc1 | 79.5% (active)
3 | Nn1c(SCc2ccccc2)nnc1C1CCCCC1 | -9.53% (inactive)
4 | N=c1c2c(-c3ccccc3)c(-c3ccccc3)oc2ncn1Cc1ccco1 | 92.2% (active)
5 | Cc1ccc(-c2noc(CSc3nnnn3-c3ccccc3)n2)cc1 | 70.7% (active)
6 | COCCN1C(=O)N[C@@H](c2ccccc2)C(C(=O)OC)=C1C | -1.22% (inactive)
7 | [O-][N+]12CCCCC1CCCC2CO (stereo not given) | -6.34% (inactive)
8 | Cc1ccc(NC(=O)/C(=C\c2ccccc2)NC(=O)c2ccco2)cc1 | 10.2% (inactive)
9 | O=C(CN1CCCCC1)Nc1ccccc1Cl | 10.1% (inactive)
10 | Cc1ccc(/C=N/NC(=O)CSc2ccccn2)o1 | -0.26% (inactive)
11 | COc1ccccc1P(=O)(c1ccccc1)c1ccccc1NC(C)=O (stereo not given) | 10.1% (inactive)
12 | Cc1ccc(-c2nn(C(C)(C)C)c3ncnc(N)c23)cc1 | 76.5% (active)
13 | O=C(c1ccc(Cl)c([N+](=O)[O-])c1)N1CCN(c2ccccc2)CC1 | -20.4% (inactive)
14 | O=C(Nc1ccc(Cl)cc1)OCc1cc(-c2ccccc2)on1 | 89.7% (active)
15 | Cc1cc(C)nc(SCc2cn3c(C)cc(C)nc3n2)n1 | 19.4% (inactive)
16 | CC(C)(C)C(=O)Cn1c(NCCO)nc2ccccc21 | 9.85% (inactive)
17 | O=c1c2c3c(sc2n(CCN2CCCC2)c(=O)n1Cc1ccccc1)CCCCC3 | 44.2% (inactive)
18 | Cc1ccc(Oc2ccc(N)cc2)cc1 | 37.7% (inactive)
19 | C#CCNc1nc(C(C)C)nc2c1nnn2Cc1ccccc1F | 89.8% (active)
20 | COc1ccccc1Oc1ccc(S(=O)(=O)Nc2cccnc2)cc1 | 44.6% (inactive)
21 | COc1ccccc1/C=C/C=N/NC(=O)CN1CCN(Cc2ccccc2)CC1 | 24.4% (inactive)
22 | O=C(N/N=C/c1ccccn1)c1ccc(S(=O)(=O)N2CCCCCC2)cc1 | -0.54% (inactive)
23 | O=C(NNc1ncnc2c1cnn2-c1ccccc1)c1ccco1 | 2.45% (inactive)

Row | Structure (SMILES) | inhibition
24 | CCOC(=O)c1ccc(NC(=O)c2nc[nH]c2C(=O)NCc2ccccc2)cc1 | 94.5% (active)
25 | CN(C)NC(=O)c1csnc1-c1c(Cl)cccc1Cl | -5.93% (inactive)
26 | O=C(CSc1nnc(SCc2ccc(F)cc2)s1)Nc1ccc(C(=O)O)cc1 | -8.93% (inactive)
27 | O=C(/C=C/c1ccccc1)N/C(=C/c1ccccc1)C(=O)Nc1ccccc1O | -0.94% (inactive)
28 | O=C(Nc1ccccc1)Nc1ccc(C(F)(F)F)cn1 | -1.82% (inactive)
29 | COc1cc2[nH]c(=S)n(Cc3ccc(F)cc3)c(=O)c2cc1OC | 90.9% (active)
30 | CC(Nc1nc(N2CCCC2)nc2ccccc12)c1ccccc1 (stereo not given) | 34.2% (inactive)
31 | Cn1c(Cc2cccc3ccccc23)nnc1SCC(=O)N1CCN(c2cccc(Cl)c2)CC1 | 78.6% (active)
32 | O=C(CCN1C(=O)/C(=C/c2cccs2)SC1=S)NNC(=O)c1cccc(O)c1 | 46.3% (inactive)
33 | Cc1ccc(C2(c3ccc(C)cc3)NC(=O)N(Cc3c(C)noc3C)C2=O)cc1 | 92.8% (active)
34 | CCOC(=O)N1CCN(C(=O)CSc2nc(C)nc3c2c(=O)n(C)c(=O)n3C)CC1 | 28.2% (inactive)
35 | CCCCSc1nc2c(c(=O)n1CC)SC(C)C2 (stereo not given) | 97.1% (active)
36 | CC(NC(=S)NNS(=O)(=O)c1ccc(C(C)(C)C)cc1)c1ccccc1 (stereo not given) | 51.7% (inactive)
37 | O=C(O)C1=C[C@H](c2cccs2)C[C@H](OCCCCO)O1 | -3.52% (inactive)
38 | CC(C)(C)NC(=O)Cn1nnc(-c2ccccc2Cl)n1 | 2.55% (inactive)
39 | S=c1[nH]nc(-c2ccncc2)n1/N=C/c1ccccc1Cl | 9.19% (inactive)
40 | CCOC(=O)C1=C(C)NC(C)=C(C(=O)OCC)C1c1ccccn1 | -2.49% (inactive)
41 | Brc1ccc(-c2csc(N/N=C/c3ccc4c(c3)OCO4)n2)cc1 | 26.8% (inactive)
42 | CCN(C(=O)COC(=O)c1ccc(COc2ccc3c(C)cc(=O)oc3c2)cc1)C1CCS(=O)(=O)C1 (stereo not given) | -17.9% (inactive)
43 | Cc1nc(Cl)c2oc3ccccc3c2n1 | -37.5% (inactive)
44 | COC(=O)c1cc(NC(=O)c2cc(C(C)(C)C)nn2Cc2cccc(C)c2)ccc1N1CCOCC1 | 42.8% (inactive)
45 | CCCCCCCCCCCCN1C(=O)CSC1c1cccnc1 (stereo not given) | 28.5% (inactive)
46 | S=C(NCCc1ccccc1)NCc1ccccc1Cl | 76.7% (active)

Row | Structure (SMILES) | inhibition
47 | CC(C)c1ccc2c(c1)c(SC(C)(C)C)c(CC(C)(C)C(=O)O)n2Cc1ccc(Cl)cc1 | -15.8% (inactive) and 96.6% (active)
48 | COc1ccccc1CNC(=O)Cn1c(=O)oc2cc(Cl)ccc21 | 4.18% (inactive)
49 | CCOC(=O)c1c(N)sc2c1CCCC2=O | 4.68% (inactive)
50 | Cc1cc(NC(=O)Nc2ccc(Cl)cc2)n(-c2ccccc2)n1 | 10.7% (inactive)
51 | Cn1nc(C(F)(F)F)c(C(=O)Nc2cccc(C(F)(F)F)c2)c1SCc1ccc(Cl)cc1 | 80.9% (active)
52 | CC(=O)Nc1ccc(S(=O)(=O)N2CCN(CCCOc3cc(C)ccc3C)CC2)cc1 | 71.1% (active)
53 | CC(C)(C)C(=O)NC(NC(=S)Nc1ccc(S(N)(=O)=O)cc1)C(Cl)(Cl)Cl (stereo not given) | -6.4% (inactive)
54 | CC1=C/C(=N\S(=O)(=O)c2ccccc2)C(C(C)C)=CC1=O | 49.7% (inactive)
55 | Cc1ccc(S(=O)(=O)NNC(=S)NC(C)(C)C)cc1 | -12.5% (inactive)
56 | C=C(C)COc1ccc(-c2n[nH]c(C)c2-c2ccccc2)c(O)c1 | 112% (active)
57 | CCc1nc2sc(C(=O)O)c(N)c2c2c1CCCC2 | 3.45% (inactive)
58 | O=C(CCNc1n[nH]c(=O)[nH]c1=O)N/N=C\c1ccc(Br)cc1 | -14.4% (inactive)
59 | COC(=O)c1sccc1NC(=O)CC1C(=O)NCCN1C(=O)Nc1ccc(F)cc1F (stereo not given) | 12.3% (inactive)
60 | O=C(CC12CC3CC(CC(C3)C1)C2)Nc1ccc2c(c1)COC2=O | 69.7% (inactive)
61 | Cn1cccc1/C=C1\SC(=S)N(NC(=O)c2ccc(Cl)cc2)C1=O | 20.4% (inactive)
62 | N=c1n(Cc2ccc(Cl)cc2)c2ccccc2n1CC(O)c1ccco1 (stereo not given) | 86.2% (active)
63 | O=C(C[n+]1ccc2c(c1)nnn2-c1ccccc1)c1ccc(Cl)cc1 | 34.6% (inactive)
64 | Cc1cccc(OCC(=O)NC(=S)Nc2ccccc2N2CCOCC2)c1 | 47.7% (inactive)
65 | COc1ccc(C)cc1NC(=O)C(OC(=O)c1cccc(S(=O)(=O)N(C)c2ccccc2)c1)c1ccccc1 (stereo not given) | -0.27% (inactive)
66 | Cc1cc(C(=O)OCC(=O)Nc2nccs2)c2ccccc2n1 | 23.3% (inactive)
67 | Cc1sc2nc(COC(=O)C(NC(=O)c3ccc(Cl)cc3Cl)C(C)C)[nH]c(=O)c2c1C (stereo not given) | 95.4% (active)
68 | CCOc1cc(/C=N/O)cc(Br)c1OC | 23.6% (inactive)
69 | CCC1=C/C(=C\c2ccc3c(c2)OCO3)C(=O)S1 | 47.3% (inactive)

Row | Structure (SMILES) | inhibition
70 | CCc1nnc(NS(=O)(=O)c2ccc(N=Cc3c(C)[nH]n(-c4ccc(C)cc4)c3=O)cc2)s1 | -15.8% (inactive)
71 | COc1ccc(-c2nn(-c3ccccc3)cc2/C=C\C(=O)Nc2ccc(C(=O)O)cc2)cc1 | 40.4% (inactive)
72 | Cc1cc(N2CCN(c3ccccc3)CC2)nc(N2CCOCC2)n1 | 12% (inactive)
73 | COCCCn1c(-c2cccs2)nc2nc3ccccc3nc21 | -15% (inactive)
74 | O=C(O)CCc1cccnc1 | 16.7% (inactive)
75 | CCCn1c(C)cc(C(=O)COC(=O)c2c(C)nn(-c3ccccc3)c2C)c1C | 52.2% (inactive)
76 | CCOC(=O)CSc1ccccn1 | -0.03% (inactive)
77 | Cc1cc(C)c(NC(=O)CN2C(=O)NC(Cc3ccccc3)C2=O)c(C)c1 (stereo not given) | 11.3% (inactive)
78 | O=C1N/C(=N\N=C\c2ccco2)SC1Cc1ccc(F)cc1 (stereo not given) | 2.81% (inactive)
79 | O=C1NC[C@@H](Cc2ccc(O)cc2)N(CCc2cccc(F)c2)C1=O | -6.82% (inactive)
80 | COc1cc(/C=N/Nc2nc3ccccc3s2)ccc1O | 3.98% (inactive)
81 | CSc1nnnn1-c1c(C)cc(C)cc1C | 3.56% (inactive)
82 | O=C1N(c2ccccc2)C(=Nc2ccccc2)SC12CC2 | -17.1% (inactive)
83 | CCN1CCN(Cc2nc3c(c(=O)n(C)c(=O)n3C)n2CC(=O)c2ccccc2)CC1 | 6.1% (inactive)
84 | Cc1cc2cc3c(cc2nc1SCC(=O)Nc1c(C)cccc1C)CCC3 | 79.2% (active)
85 | Cc1cccc(C(=O)NNC(=O)c2cccc([N+](=O)[O-])c2)c1 | 3.14% (inactive)
86 | COCCN(Cc1cc2cc3c(cc2nc1Cl)OCO3)C(=O)c1cccc(C)c1 | 27.4% (inactive)
87 | Cn1c(=NC(=O)c2ccc3c(c2)OCCO3)sc2cc(S(C)(=O)=O)ccc21 | 91.9% (active)
88 | Cc1ccc2c(c1)C(c1ccccc1)N(C(=O)c1ccc(S(=O)(=O)N3CCOCC3)cc1)CC(=O)N2 (stereo not given) | 18% (inactive)
89 | Cc1cc(C)cc(OCc2nnc(SCC(=O)OC3CCCCC3)o2)c1 | 25.7% (inactive)
90 | O=S(=O)(NCc1ccco1)c1cnc(Cl)c(Cl)c1 | -45.5% (inactive)

Reference: PubChem BioAssay AID2732 (Emory University Molecular Libraries Screening Center, 2010)
